# Results filed as inconclusive are left out. The source made the active and inactive calls. Rule for the calls: active = hit-call score of the fitted dose curve at least 0.9, where 1 is the maximum; inconclusive = response in the unintended direction; inactive = score below 0.9.
# Molecular target: Estrogen receptor (Homo sapiens) (UniProt P03372)
# Experiment: NVS_NR_hER: NovaScreen (NVS) Nuclear Receptor Binding Assay for human Estrogen Receptor (ER) (AID 2283348)
# Summary of the method: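 Scintillation signal from bound radioligand was measured 18 hours after chemical addition to cell-free MCF7 protein extracts, with DMSO as baseline. Activity was scored as signal loss; compounds ran first at 25 uM in duplicate.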
# Chain of Estrogen receptor (Homo sapiens) (P03372 whole entry, looked up): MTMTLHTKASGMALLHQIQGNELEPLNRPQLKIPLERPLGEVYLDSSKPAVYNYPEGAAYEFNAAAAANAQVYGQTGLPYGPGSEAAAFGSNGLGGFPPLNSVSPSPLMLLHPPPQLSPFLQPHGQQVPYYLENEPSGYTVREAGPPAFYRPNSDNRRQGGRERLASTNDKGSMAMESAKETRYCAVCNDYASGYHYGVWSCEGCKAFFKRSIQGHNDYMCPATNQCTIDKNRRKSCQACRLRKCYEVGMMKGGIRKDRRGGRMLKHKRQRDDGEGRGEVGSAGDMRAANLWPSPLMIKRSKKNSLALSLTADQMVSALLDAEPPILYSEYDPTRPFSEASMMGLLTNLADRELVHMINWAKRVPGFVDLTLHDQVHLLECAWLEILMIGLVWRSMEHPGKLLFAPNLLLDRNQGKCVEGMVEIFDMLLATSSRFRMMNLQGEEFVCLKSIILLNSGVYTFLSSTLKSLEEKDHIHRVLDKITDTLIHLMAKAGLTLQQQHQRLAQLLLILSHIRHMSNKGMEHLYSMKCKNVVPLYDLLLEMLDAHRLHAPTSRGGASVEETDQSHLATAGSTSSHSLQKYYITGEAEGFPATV
Structure (SMILES),outcome,AC50
CCOC(=O)c1nc(C(Cl)(Cl)Cl)n(-c2ccc(Cl)cc2Cl)n1,inactive,–
NCc1cccc(CN)c1,inactive,–
Oc1c(Cl)cc(Cl)cc1Sc1cc(Cl)cc(Cl)c1O,inactive,–
CCc1ccccc1O,inactive,–
CC1=CC(=O)c2ccccc2C1=O,inactive,–
O=C(Nc1ccc(Cl)c(Cl)c1)c1cc(Cl)cc(Cl)c1O,–,25 µM (active)
NNc1nc(-c2ccc([N+](=O)[O-])cc2)cs1,inactive,–
Cc1cc(Cc2cc(C)cc(C(C)(C)C)c2O)c(O)c(C(C)(C)C)c1,inactive,–
Oc1ccc(Cc2ccccc2O)cc1,inactive,–
CCCCCCc1ccc(N)cc1,inactive,–
O=C(c1cc(O)c(O)c(O)c1)c1ccc(O)c(O)c1O,inactive,–
Nc1cc(Cl)c(-c2cc(Cl)c(N)cc2Cl)cc1Cl,–,0.0384 µM (active)
C=CC(=O)OCC(CO)(COCC(COC(=O)C=C)(COC(=O)C=C)COC(=O)C=C)COC(=O)C=C,inactive,–
O=C(Nc1cccc([N+](=O)[O-])c1)c1cc2ccccc2cc1O,inactive,–
CCCCCCCCCCCCCC[n+]1ccccc1,inactive,–
CCCCCC(C)OC(=O)COc1ccc(Cl)c2cccnc12 (stereo unspecified),inactive,–
CCCCCCCCCCCC[N+](C)(C)CCCCCCCCCCCC,–,46.8 µM (active)
c1ccc(CNc2ncnc3c2ncn3C2CCCCO2)cc1 (stereo unspecified),inactive,–

# Molecular target: Estrogen receptor (Homo sapiens) (UniProt P03372)
# Experiment: OT_ER_ERaERa_1440: Odyssey Thera (OT) 24-hour HEK293T Protein-Complementation Assay for Estrogen Receptor-alpha/-alpha Homodimer (AID 2283349);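 note: hits raise fluorescence above DMSO for agonists and antagonists alike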
# Summary of the method: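 Protein-fragment complementation between two human ERα ligand-binding domains (aa 310-547) in stably transfected HEK293T cells was monitored after 24 h treatment, using fluorescence intensity relative to vehicle controls.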
Structure (SMILES),outcome,AC50
CCCCCCC(C)(C)C(=O)O,inactive,–
NCc1cccc(CN)c1,inactive,–
CCCCCCCCCCCCOC(=O)c1cc(O)c(O)c(O)c1,–,11.9 µM (active)
O=C(O)c1cccc(C(=O)O)n1,inactive,–
CCc1ccccc1O,inactive,–
COc1cc([N+](=O)[O-])ccc1N,inactive,–
Cc1cc(Cc2cc(C)cc(C(C)(C)C)c2O)c(O)c(C(C)(C)C)c1,inactive,–
CN(Cc1cnc2nc(N)nc(N)c2n1)c1ccc(C(=O)N[C@@H](CCC(=O)O)C(=O)O)cc1,inactive,–
CCCCCCCCCC=CCC1CC(=O)OC1=O (stereo unspecified),inactive,–
CCCCCCc1ccc(N)cc1,inactive,–
NCCN,inactive,–
CCCCc1ccc2ccccc2c1S(=O)(=O)O,inactive,–
CCCCCC(C)OC(=O)COc1ccc(Cl)c2cccnc12 (stereo unspecified),inactive,–
